# Laboratory results as given in the supplement of paper PMC10849652.
# Of roughly 7,900 targets only a part is listed; those with a hit were picked by preference. About 0.6% of all pairs of compound and target were hits. A number with no mark means an inactive call.
# Legend:
# Assay in all cases: log2 fold change, soluble protein after heating vs DMSO (PISA); higher = thermal stabilisation; K562 cells, 10 uM, 30 min; active = over 0.2 and 3.5 SD of the protein, either way, in both replicates (recomputed)
# [1] = compound: COC1=CC=C(C=C1)CN2C=CC3=C2C=C(C=C3)C(=O)NO
# How it was run: (§1)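 K562 cells at 2×10^6 cells/mL were treated with 10 μM compound for 30 min. Aliquots were heated for 3 min across 48°C-58°C, pooled, and extracted in PBS with 0.5% NP-40 at 4°C; soluble protein was the supernatant after 21,000xg for 90 min. Soluble protein was quantified by TMTpro 16plex LC-MS/MS with channel sums equalised, and reported as log2 fold change in thermal stability against DMSO controls, with values from duplicates.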
# filanesib = compound: CON(C)C(=O)N1N=C(c2cc(F)ccc2F)S[C@@]1(CCCN)c1ccccc1 [filanesib]
# How it was run: as §1
# zotarolimus = compound: CO[C@H]1C[C@@H]2CC[C@@H](C)[C@@](O)(O2)C(=O)C(=O)N2CCCC[C@H]2C(=O)O[C@H]([C@H](C)C[C@@H]2CC[C@H](n3cnnn3)[C@H](OC)C2)CC(=O)[C@H](C)/C=C(\C)[C@@H](O)[C@@H](OC)C(=O)[C@H](C)C[C@H](C)/C=C/C=C/C=C/1C [zotarolimus]
# How it was run: as §1
# idasanutlin = compound: COc1cc(C(=O)O)ccc1NC(=O)[C@@H]1N[C@@H](CC(C)(C)C)[C@](C#N)(c2ccc(Cl)cc2F)[C@H]1c1cccc(Cl)c1F [idasanutlin]
# How it was run: as §1
# alisertib = compound: COc1cc(Nc2ncc3c(n2)-c2ccc(Cl)cc2C(c2c(F)cccc2OC)=NC3)ccc1C(=O)O [alisertib]
# How it was run: as §1
# [2] = compound: COc1cc2nc(-c3cc(F)ccc3O)nc(N[C@@H]3CNC[C@H]3C(C)(C)O)c2cc1OC
# How it was run: as §1
# gefitinib = compound: COc1cc2ncnc(Nc3ccc(F)c(Cl)c3)c2cc1OCCCN1CCOCC1 [gefitinib]
# How it was run: as §1
# [3] = compound: COc1cccc2cc(-c3nc([C@H]4CC[C@H](C(=O)O)CC4)n4ncnc(N)c34)[nH]c12
# How it was run: as §1
# lapatinib = compound: CS(=O)(=O)CCNCc1ccc(-c2ccc3ncnc(Nc4ccc(OCc5cccc(F)c5)c(Cl)c4)c3c2)o1 [lapatinib]
# How it was run: as §1
# pictilisib = compound: CS(=O)(=O)N1CCN(Cc2cc3nc(-c4cccc5[nH]ncc45)nc(N4CCOCC4)c3s2)CC1 [pictilisib]
# How it was run: as §1
# [4] = compound: CS(=O)(=O)c1ccc(-c2cnc(N)c(C(=O)Nc3ccccc3)n2)cc1
# How it was run: as §1
# crizotinib = compound: C[C@@H](Oc1cc(-c2cnn(C3CCNCC3)c2)cnc1N)c1c(Cl)ccc(F)c1Cl [crizotinib]
# How it was run: as §1
# [5] = compound: C[C@@H]1COCCN1C2=NC(=NC(=C2)C3(CC3)S(=O)(=O)C)C4=C5C=CNC5=CC=C4
# How it was run: as §1
# [6] = compound: C[C@H](C1=CC=C(C=C1)C(=O)NC2=C3C=CNC3=NC=C2)N
# How it was run: as §1
# duvelisib = compound: C[C@H](Nc1ncnc2nc[nH]c12)c1cc2cccc(Cl)c2c(=O)n1-c1ccccc1 [duvelisib]
# How it was run: as §1
# gandotinib = compound: Cc1cc(Nc2cc(CN3CCOCC3)c3nc(C)c(Cc4ccc(Cl)cc4F)n3n2)n[nH]1 [gandotinib]
# How it was run: as §1
# tozasertib = compound: Cc1cc(Nc2cc(N3CCN(C)CC3)nc(Sc3ccc(NC(=O)C4CC4)cc3)n2)n[nH]1 [tozasertib]
# How it was run: as §1
# [7] = compound: Cc1cc(SCc2sc(-c3ccc(C(F)(F)F)cc3)nc2C)ccc1OCC(=O)O
# How it was run: as §1
# doramapimod = compound: Cc1ccc(-n2nc(C(C)(C)C)cc2NC(=O)Nc2ccc(OCCN3CCOCC3)c3ccccc23)cc1 [doramapimod]
# How it was run: as §1
# ispinesib = compound: Cc1ccc(C(=O)N(CCCN)[C@@H](c2nc3cc(Cl)ccc3c(=O)n2Cc2ccccc2)C(C)C)cc1 [ispinesib]
# How it was run: as §1
# UniProt Q96T76, sequence (Q96T76 whole entry, looked up): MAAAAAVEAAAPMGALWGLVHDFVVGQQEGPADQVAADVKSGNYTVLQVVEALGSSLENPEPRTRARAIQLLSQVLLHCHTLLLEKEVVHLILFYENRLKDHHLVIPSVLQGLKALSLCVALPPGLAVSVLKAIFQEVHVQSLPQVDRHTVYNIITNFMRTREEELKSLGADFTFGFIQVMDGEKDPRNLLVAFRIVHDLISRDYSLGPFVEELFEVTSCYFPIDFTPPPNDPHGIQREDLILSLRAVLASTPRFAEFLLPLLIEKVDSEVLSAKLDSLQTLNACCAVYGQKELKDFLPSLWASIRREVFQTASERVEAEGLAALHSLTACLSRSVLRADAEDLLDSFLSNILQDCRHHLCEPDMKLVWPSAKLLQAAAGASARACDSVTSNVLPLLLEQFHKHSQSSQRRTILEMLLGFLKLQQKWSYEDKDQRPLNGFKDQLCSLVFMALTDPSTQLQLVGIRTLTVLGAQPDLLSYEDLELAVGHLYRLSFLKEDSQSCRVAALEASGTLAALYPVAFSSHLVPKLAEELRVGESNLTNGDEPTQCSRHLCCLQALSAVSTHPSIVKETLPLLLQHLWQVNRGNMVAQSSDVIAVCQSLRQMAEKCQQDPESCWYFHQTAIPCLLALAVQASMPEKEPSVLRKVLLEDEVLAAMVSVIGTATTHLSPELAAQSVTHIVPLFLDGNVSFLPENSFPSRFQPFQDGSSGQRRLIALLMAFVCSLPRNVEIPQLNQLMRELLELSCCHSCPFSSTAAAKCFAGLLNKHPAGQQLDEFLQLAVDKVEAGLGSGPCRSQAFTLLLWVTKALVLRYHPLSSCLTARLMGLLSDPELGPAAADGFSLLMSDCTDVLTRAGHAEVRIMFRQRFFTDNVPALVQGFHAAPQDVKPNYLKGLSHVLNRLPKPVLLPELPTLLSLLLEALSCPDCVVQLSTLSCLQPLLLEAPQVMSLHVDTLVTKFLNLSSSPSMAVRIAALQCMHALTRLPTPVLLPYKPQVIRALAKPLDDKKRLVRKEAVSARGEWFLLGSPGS
# UniProt P52701, sequence (P52701 whole entry, looked up): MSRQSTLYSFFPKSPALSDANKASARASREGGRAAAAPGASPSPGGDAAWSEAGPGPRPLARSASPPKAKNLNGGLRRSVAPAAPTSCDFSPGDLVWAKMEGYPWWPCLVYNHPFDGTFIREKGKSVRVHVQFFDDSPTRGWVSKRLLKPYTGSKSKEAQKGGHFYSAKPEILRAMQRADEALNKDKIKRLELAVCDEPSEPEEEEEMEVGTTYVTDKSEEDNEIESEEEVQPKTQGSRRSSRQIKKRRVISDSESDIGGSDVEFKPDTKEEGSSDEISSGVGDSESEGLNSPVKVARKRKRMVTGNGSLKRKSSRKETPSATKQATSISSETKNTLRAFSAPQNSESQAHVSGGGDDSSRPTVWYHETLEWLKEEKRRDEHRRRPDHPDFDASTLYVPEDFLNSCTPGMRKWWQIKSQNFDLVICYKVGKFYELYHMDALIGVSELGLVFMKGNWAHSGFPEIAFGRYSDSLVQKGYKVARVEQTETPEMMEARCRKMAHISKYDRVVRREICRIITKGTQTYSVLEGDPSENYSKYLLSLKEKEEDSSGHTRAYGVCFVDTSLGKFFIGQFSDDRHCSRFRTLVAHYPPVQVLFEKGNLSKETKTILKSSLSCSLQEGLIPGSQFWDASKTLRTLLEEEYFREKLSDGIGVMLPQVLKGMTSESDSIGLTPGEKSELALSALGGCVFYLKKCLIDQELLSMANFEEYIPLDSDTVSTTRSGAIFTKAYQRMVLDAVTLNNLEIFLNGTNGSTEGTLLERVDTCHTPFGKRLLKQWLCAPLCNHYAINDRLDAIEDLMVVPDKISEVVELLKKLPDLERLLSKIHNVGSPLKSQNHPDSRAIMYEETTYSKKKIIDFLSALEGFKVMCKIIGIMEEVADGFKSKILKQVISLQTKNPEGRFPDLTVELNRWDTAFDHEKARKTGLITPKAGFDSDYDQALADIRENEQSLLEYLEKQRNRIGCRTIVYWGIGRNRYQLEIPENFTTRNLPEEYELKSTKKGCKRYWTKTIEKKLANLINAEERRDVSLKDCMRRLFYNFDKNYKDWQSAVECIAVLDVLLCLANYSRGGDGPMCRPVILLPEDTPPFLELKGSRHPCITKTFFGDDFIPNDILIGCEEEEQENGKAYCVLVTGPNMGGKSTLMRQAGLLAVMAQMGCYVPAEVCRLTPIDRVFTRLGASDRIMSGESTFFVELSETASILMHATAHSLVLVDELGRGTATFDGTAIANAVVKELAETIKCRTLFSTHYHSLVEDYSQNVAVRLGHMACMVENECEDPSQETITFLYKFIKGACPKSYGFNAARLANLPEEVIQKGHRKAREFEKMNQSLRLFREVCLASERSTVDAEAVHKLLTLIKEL
# UniProt Q15738, sequence (Q15738 whole entry, looked up): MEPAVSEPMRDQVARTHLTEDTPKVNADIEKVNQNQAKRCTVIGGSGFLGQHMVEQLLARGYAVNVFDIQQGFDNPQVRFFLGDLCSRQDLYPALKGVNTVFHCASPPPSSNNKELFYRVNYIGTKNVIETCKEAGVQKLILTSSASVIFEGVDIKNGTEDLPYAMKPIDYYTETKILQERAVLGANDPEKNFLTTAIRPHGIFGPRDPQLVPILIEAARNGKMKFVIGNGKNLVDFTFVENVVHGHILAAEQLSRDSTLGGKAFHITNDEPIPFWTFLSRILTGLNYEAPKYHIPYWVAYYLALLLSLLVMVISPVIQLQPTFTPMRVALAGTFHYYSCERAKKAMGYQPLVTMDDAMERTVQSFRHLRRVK
# UniProt Q9Y5B8, sequence (Q9Y5B8 whole entry, looked up): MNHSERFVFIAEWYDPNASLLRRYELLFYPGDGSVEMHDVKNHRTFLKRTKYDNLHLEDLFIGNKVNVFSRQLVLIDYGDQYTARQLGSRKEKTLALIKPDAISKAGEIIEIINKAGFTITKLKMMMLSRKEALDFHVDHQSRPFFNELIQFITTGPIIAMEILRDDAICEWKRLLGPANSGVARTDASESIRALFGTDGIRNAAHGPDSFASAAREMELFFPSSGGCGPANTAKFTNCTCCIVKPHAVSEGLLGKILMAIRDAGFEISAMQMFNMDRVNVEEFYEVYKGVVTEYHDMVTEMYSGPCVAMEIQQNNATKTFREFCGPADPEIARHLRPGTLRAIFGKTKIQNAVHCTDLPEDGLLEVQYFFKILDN
# UniProt Q13423, sequence (Q13423 whole entry, looked up): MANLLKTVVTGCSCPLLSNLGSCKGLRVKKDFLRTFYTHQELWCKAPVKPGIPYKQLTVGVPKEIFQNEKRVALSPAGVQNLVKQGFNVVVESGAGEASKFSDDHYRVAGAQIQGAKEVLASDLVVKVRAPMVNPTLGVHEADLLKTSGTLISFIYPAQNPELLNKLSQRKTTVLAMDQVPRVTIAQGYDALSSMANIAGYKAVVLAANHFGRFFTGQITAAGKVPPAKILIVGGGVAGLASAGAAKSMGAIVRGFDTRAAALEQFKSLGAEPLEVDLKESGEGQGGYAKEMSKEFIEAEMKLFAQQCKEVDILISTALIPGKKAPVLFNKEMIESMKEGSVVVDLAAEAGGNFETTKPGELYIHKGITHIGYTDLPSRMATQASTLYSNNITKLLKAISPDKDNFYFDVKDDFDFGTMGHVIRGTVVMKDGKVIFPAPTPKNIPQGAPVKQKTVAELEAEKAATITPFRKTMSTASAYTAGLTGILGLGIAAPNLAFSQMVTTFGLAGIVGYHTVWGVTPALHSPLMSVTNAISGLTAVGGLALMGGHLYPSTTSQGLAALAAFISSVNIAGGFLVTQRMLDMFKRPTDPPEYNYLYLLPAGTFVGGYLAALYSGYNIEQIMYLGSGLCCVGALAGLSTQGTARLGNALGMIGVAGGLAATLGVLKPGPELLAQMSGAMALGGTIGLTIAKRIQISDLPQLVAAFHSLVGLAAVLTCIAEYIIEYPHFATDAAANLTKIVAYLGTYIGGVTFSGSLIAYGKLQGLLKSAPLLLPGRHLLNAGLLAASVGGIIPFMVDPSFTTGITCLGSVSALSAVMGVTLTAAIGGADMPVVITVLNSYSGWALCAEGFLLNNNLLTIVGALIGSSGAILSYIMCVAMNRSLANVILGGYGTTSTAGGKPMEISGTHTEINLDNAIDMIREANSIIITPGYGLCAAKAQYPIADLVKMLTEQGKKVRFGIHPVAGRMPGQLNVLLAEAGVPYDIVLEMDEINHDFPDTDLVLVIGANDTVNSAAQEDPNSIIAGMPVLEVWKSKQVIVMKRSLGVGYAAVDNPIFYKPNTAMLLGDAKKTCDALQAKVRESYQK
# UniProt P15559, sequence (P15559 whole entry, looked up): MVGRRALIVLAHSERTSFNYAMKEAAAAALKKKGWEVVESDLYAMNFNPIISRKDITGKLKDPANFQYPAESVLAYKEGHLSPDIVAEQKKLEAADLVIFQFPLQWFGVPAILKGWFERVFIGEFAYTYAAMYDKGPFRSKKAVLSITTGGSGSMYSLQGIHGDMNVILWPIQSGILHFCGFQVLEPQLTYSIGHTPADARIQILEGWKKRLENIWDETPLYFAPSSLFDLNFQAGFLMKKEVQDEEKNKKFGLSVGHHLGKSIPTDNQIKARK
# UniProt Q9HAN9, sequence (Q9HAN9 whole entry, looked up): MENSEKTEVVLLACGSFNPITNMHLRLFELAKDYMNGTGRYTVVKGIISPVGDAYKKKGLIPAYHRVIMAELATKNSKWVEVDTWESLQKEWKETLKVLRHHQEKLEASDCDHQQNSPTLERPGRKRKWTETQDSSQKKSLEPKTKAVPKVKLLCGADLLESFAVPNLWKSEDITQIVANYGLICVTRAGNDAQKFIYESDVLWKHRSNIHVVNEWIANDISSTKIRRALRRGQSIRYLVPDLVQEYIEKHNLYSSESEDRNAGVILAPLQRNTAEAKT
Target,log2 fold change [1],log2 fold change (filanesib),log2 fold change (zotarolimus),log2 fold change (idasanutlin),log2 fold change (alisertib),log2 fold change [2],log2 fold change (gefitinib),log2 fold change [3],log2 fold change (lapatinib),log2 fold change (pictilisib),log2 fold change [4],log2 fold change (crizotinib),log2 fold change [5],log2 fold change [6],log2 fold change (duvelisib),log2 fold change (gandotinib),log2 fold change (tozasertib),log2 fold change [7],log2 fold change (doramapimod),log2 fold change (ispinesib)
MSH6 (UniProt P52701),0.09,-0.154,0.088,-0.003,0.75,-0.017,0.068,-0.04,0.008,-0.026,0.075,-0.427,0.152,-0.018,0.009,-0.196,0.099,0.185,-0.053,-0.087
NMNAT1 (UniProt Q9HAN9),-0.168,0.354,-0.023,0.154,-0.115,0.132,-0.022,-0.102,0.018,-0.014,-0.053,-0.016,-0.435,0.164,-0.046,0.132,0.024,-0.056,0.296,-0.212
NNT (UniProt Q13423),-0.008,-0.08,0.015,-0.076,-0.041,0.037,0.016,0.031,-0.031,-0.01,0.031,0.032,0.047,-0.06,0.025,-0.246 (active),0.015,-0.006,-0.023,0.02
NQO1 (UniProt P15559),0.062,-0.053,0.069,-0.085,-0.094,0.011,-0.006,0.001,-0.017,-0.006,0.055,-0.004,0.069,-0.06,0.165,-0.062,0.011,0.152,-0.008,0.05
NSDHL (UniProt Q15738),0.006,-0.11,0.04,0.208,0.033,-0.062,0.021,0,0.185,0.023,0.04,0.314 (active),0.045,-0.105,0.024,0.239,0.083,0.058,0.22 (active),-0.016
MMS19 isoform 8 (UniProt Q96T76),-0.094,-0.036,0.037,-0.014,-0.019,0.06,0.026,0.019,-0.021,-0.008,0.002,-0.156,0.023,0.053,0.044,-0.129,0.051,0.103,0.033,-0.035
NME7 (UniProt Q9Y5B8),-0.1,0.124,0.058,-0.041,0.054,0.015,,-0.077,-0.046,0.071,-0.187,-0.136,-0.027,0.046,-0.031,-0.091,0.068,0.056,0.033,-0.117
